# RN4220 kill: kills Staphylococcus aureus RN4220. AID 1259311. S. aureus RN4220 growth, OD600, 16 h. 0.33% of 330,000 active. inhibition, % (concentration not given with the values); in the data active = inhibition above about 85%
# CCHFV vOTU inh: blocks the CCHF virus ovarian tumor domain protease. 0.55% of 370,000 active. CCHFV vOTU protease, Pep-AMC fluorescence. inhibition, % at 11.5 µM; in the data active = inhibition above about 30%
# Mtb hypoxia rep: Mtb hypoxia fluorescent reporter inhibition | AID 1159583 | fluorescence inhibition, % (test concentration not listed) | M. tuberculosis hypoxia-regulated fluorescent reporter, fluorescence | 0.1% of 300,000 active; in the data active = fluorescence inhibition mostly above about 23%, no sharp cut-off; inactive = mostly below about 17%
# SSB-PriA inh: blocks PriA binding to SSB C-terminal tail; 0.6% of 430,000 active; AID 1272365; inhibition, % at 33 µM; AlphaScreen SSBct-PriA binding, biotinylated peptide; in the data active = inhibition mostly above about 37%, no sharp cut-off; inactive = mostly below about 20%
# ugtP null kill: compounds lethal to S. aureus RN4220 ugtP deletion mutant | growth inhibition, % (concentration not given with the values) | OD600 growth, 16 h | 0.54% of 330,000 active; in the data active = growth inhibition above about 68%
# Numbers stand for hits; – = inactive; · = not tested or not shown; ! = not confirmed by another sample. Only some compounds are listed: those with a hit (about 1.4% of all), similar ones and a draw of the others.
SMILES,RN4220 kill,CCHFV vOTU inh,Mtb hypoxia rep,SSB-PriA inh,ugtP null kill
C=CCc1cc(C=O)cc(OCC)c1OCc1ccc(Cl)cc1,–,–,–,–,99
O=C(O)CCCN1C(=O)/C(=C\c2ccc(-c3nc4ccccc4s3)o2)SC1=S,–,–,–,–,100.1
COc1ccc(C2C(=C(O)c3ccc(OC)c(Cl)c3)C(=O)C(=O)N2CCN(C)C)cc1 (centres undefined),·,·,·,–,·
O=C(Cc1csc(Nc2ccc(F)cc2)n1)NCCc1c[nH]c2ccccc12,·,·,·,–,·
Cc1ccccc1NC(=O)c1ccc(Nc2c([N+](=O)[O-])cc([N+](=O)[O-])c3ccccc23)cc1,–,–,–,47.9,–
O=C(CSc1nccn1-c1cccc(C(=O)NCc2ccco2)c1)Nc1ccc(Cl)cc1F,·,·,·,37,·
COc1ccccc1C(CNC(=O)CN1C(=O)NC(C)(c2ccc3ccccc3c2)C1=O)N1CCCC1 (centres undefined),–,–,30,–,–
COc1cccc(C(=O)Nc2nnc(-c3ccc(Cl)cc3)o2)c1,99,–,–,–,100
CC(C)Cn1c(=O)c(C(=O)NN=Cc2cccc(F)c2)c(O)c2ccccc21,100.5,·,–,–,99.1
CSc1ccc2c(c1)N(CCC1CCCCN1C)c1ccccc1S2 (centres undefined),·,–,·,40,·
COc1ccc2nc(-c3ccc(NC(=O)C4c5ccccc5Oc5ccccc54)cc3)cn2n1,·,·,·,–,·
O=C(Nc1nnc(-c2ccccc2)o1)c1ccc(Cl)cc1,96,–,–,–,99
CCCOc1cccc(C2C(=C(O)c3ccc(F)cc3)C(=O)C(=O)N2CCN(C)C)c1 (centres undefined),·,·,·,–,·
CNC(=O)c1c(NC(=O)C2=COCCO2)sc2c1CCN(C(=O)OC)C2,94,–,–,–,97
CC(C)(C)c1cc(NCCCn2ccnc2)n2ncc(-c3ccccc3)c2n1,–,–,–,–,85.5
N#Cc1nc(-c2ccccc2F)oc1N1CCCCCC1,·,·,·,86.2,·
O=C(Cc1csc(NC(=O)Nc2cccc(Cl)c2)n1)NCCc1c[nH]c2ccccc12,·,·,·,–,·
CCN1/C(=C/c2ccc3cc(C)ccc3[n+]2CC)Sc2cc(C)c(C)cc21,100,–,40,–,100
Cc1onc(-c2ccccc2Cl)c1C(=O)N1CCN(Cc2nc(-c3ccco3)cs2)CC1,·,·,·,–,·
Cc1cc(Nc2ccccc2)c2c([N+](=O)[O-])ccc(C)c2n1,–,–,–,60,–
Cc1cc(O)c2c(c1O)C(=O)[C@]13C(=C2O)C(=O)[C@@H]2[C@@H](O)[C@H]1[C@@H]1[C@H](O)[C@H]3C(=O)C3=C(O)c4c(O)cc(C)c(O)c4C(=O)[C@]312,98.9,·,·,–,98.8
CCOC(=O)c1cnn(-c2ncnc3sc4c(c23)CCC4)c1N,–,–,–,–,–
Cc1nc(SCCN2C(=O)c3ccccc3C2=O)c2c3c(sc2n1)CCCC3,·,·,·,–,·
CCOC(=O)c1c[nH]c2c(Cl)cc(Cl)cc2c1=O,·,·,·,–,·
C=C1C[C@H]2[C@@H]3CCc4cc(OC)ccc4[C@H]3CC[C@]12C,·,–,·,–,·
SMILES,RN4220 kill,CCHFV vOTU inh,Mtb hypoxia rep,SSB-PriA inh,ugtP null kill
c1ccc(-c2nnc(-c3ccccn3)nn2)nc1,–,–,–,68.1,–
CCCOc1cccc(C2C(C(=O)c3cc4ccccc4o3)=C(O)C(=O)N2c2cc(C)on2)c1 (centres undefined),100.4,–,–,–,99.8
CC(=O)c1ccc(-c2cccc(-c3nc4ccccn4c3NC3CCCCC3)c2)cc1,–,–,–,41.1,–
CC(C)=CCc1c(-c2ccc(O)cc2O)oc2c3c(cc(O)c2c1=O)OC(C)(C)C=C3,97.3,·,·,·,99.3
COCCNC(=O)NCC1CCN(c2ccccn2)CC1,·,·,·,–,·
O=C(O)c1ccc2c(n1)NCCC2,·,·,·,94.0,·
CCN(CC)CCNC1=NCCn2c1cc1cc(OC)ccc12,–,–,–,–,–
CC1(C)Cc2cccc(OCC(=O)NCC3CCN(C(=O)c4cc5ccccc5o4)CC3)c2O1,·,·,·,–,·
CCCCCCCC(=O)NNC(=O)c1c(O)c2ccccc2n(CCC)c1=O,97.9,–,–,–,–
COc1ccc(NC(=O)CSc2nccn2-c2ccccc2)c(OC)c1,–,–,·,–,–
COc1cc(OC)c(C=NNC(=O)c2ccncc2)c(OC)c1,–,·,·,–,–
O=C(NCCOc1ccc(-c2ccccn2)nn1)[C@H]1CC(=O)N(c2cccc(Br)c2)C1,·,·,·,100.0,·
O=C(CSc1nccn1-c1ccc(F)cc1)NCc1ccc(F)cc1,–,–,–,–,–
O=[N+]([O-])c1ccc(-[n+]2nc(-c3ccccc3)nn2-c2ccccc2)cc1,–,–,–,100.5,–
CCOC(=O)C(C)Sc1nc(-c2ccccn2)ncc1OC (centres undefined),–,–,–,90.1,–
COc1cccc(NC(=O)CSc2cccc3cccnc23)c1,·,·,·,–,·
CC(Oc1ccccc1)C(=O)NCCn1ccc(C(F)(F)F)n1 (centres undefined),·,·,·,–,·
CN(C)CCCN(C(=O)c1ccc(S(=O)(=O)N(C)C)cc1)c1nc2cc3c(cc2s1)OCO3,–,–,–,–,–
O=C(Oc1c(Cl)cc(Cl)c2cccnc12)c1ccco1,99,–,–,–,98
COc1ccc(C=NNc2ncc(C(F)(F)F)cc2Cl)cc1OC,–,·,–,–,–
CCC(C)Nc1ccc(NC(C)CC)cc1 (centres undefined),·,·,·,40,·
CCCN1CCCc2cc(CCNS(=O)(=O)CC)ccc21,·,·,·,46,·
O=c1cc(-c2ccco2)nc[nH]1,·,·,·,–,·
COc1ccc(NC(=O)C2=CC(c3ccco3)=NS(=O)(=O)N2C)cc1OC,–,–,·,–,–
COc1cc(C)c(C)cc1S(=O)(=O)N1CCN(c2ccc(-c3cccs3)nn2)CC1,·,·,·,–,·
NC1CCN(c2nc3c(cc2F)c(=O)c(C(=O)O)cn3-c2ccc(F)cc2F)C1 (centres undefined),100,–,·,–,99
Oc1c(I)cc(I)c2cccnc12,95,–,–,58,96
